Measurements taken from PubChem BioAssay AID1903 (Southern Research Specialized Biocontainment Screening …, 2009).
In all, about 310,000 compounds went through this assay and about 1,200 (0.39%) were called active. How the calls were made is not given here. Not all results are given here. Results with a measured potency or affinity are listed apart.

target: Large T antigen (Simian virus 40) (UniProt P03070); test: SV40 large T antigen inhibitors, biochemical (AID 1903); conditions: SV40 large T antigen ATPase/helicase inhibition assay; at 20 µM; hits give high values
Sequence (P03070 whole entry, looked up): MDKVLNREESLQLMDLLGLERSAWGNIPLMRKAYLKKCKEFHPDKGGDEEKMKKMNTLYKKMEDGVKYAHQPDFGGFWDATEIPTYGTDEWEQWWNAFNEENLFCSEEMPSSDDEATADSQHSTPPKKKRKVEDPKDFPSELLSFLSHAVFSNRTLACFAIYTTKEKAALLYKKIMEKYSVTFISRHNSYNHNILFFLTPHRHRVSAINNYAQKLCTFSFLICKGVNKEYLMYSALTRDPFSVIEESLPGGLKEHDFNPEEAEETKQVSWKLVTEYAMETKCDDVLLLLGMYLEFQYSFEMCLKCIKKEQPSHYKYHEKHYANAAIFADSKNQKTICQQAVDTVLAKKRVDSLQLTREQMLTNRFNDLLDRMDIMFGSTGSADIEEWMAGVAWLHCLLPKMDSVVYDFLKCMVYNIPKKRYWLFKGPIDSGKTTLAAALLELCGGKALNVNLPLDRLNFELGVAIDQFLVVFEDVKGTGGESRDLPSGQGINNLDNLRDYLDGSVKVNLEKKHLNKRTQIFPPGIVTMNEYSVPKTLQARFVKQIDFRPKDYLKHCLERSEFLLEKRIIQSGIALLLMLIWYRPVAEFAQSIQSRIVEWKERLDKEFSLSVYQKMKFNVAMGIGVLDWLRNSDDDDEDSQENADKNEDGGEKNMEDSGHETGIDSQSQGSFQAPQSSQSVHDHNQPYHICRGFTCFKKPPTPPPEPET

inhibition, inactive:
Cc1ccc(-n2nnnc2SCC(=O)Nc2ccc(N3CCN(C)CC3)cc2)c(C)c1 17.6%, COc1ccc2[nH]cc(C(=O)CN3CCCCC3)c2c1 20.3%, O=C(NCCC1=CCCCC1)Nc1ccc2nsnc2c1 -1.37%, Cn1c(N)c(C(=O)COC(=O)c2ccc(S(=O)(=O)N3CCCCC3)cc2)c(=O)n(C)c1=O 2.82%, CCc1noc(C)c1C(=O)Nc1nnc(C2CCCCC2)s1 16%, COC(=O)c1c([N+](=O)[O-])c(OC)c(OC)c(OC)c1[N+](=O)[O-] 2.68%, COC(=O)[C@H](CCSC)NS(=O)(=O)c1ccccc1Br 24.3%, Cc1cccc(NC(=O)c2ccc(NC(=O)CC3SC(N4CCCC4)=NC3=O)cc2)n1 (stereo not given) 12.5%, CC1CCCN(S(=O)(=O)c2ccc(CN3C(=O)c4cccnc4C3=O)cc2)C1 (stereo not given) 9.07%, Cc1cccc(N=C2NC(=O)/C(=C/C=C/c3ccco3)S2)c1C 5.68%, CC(C)CN1C(=O)/C(=C/c2ccco2)NC1=S 19.9%, CCCCn1c(N)c(N(CC)C(=O)/C=C/c2ccco2)c(=O)[nH]c1=O 5.15%, O=C1NN(c2ccc(F)cc2)C(=O)/C1=C\C=C\c1ccco1 19.7%, CCN1C(=O)/C(=C\c2ccco2)C(C(=O)OC)=C1C 8.18%, CCc1ccc(N2NC(=O)/C(=C/C=C/c3ccco3)C2=O)cc1 22.1%, Cc1csc2nc(CSc3nc4ccccc4o3)c(Br)n12 1.48%, Cc1c[n+]([O-])n(-c2ccc(C(=O)O)cc2)n1 2.23%, O=C(c1cc(=O)c2ccccc2o1)N1CCN(c2cccc(Cl)c2)CC1 8.8%, CC(=O)c1cccc(NS(=O)(=O)N2CCOCC2)c1 9.29%, O=C(CCCc1ccccc1)Nc1cccnc1Cl 10%, O=C(c1c(Cl)cccc1Cl)N1CCN(c2cccc3[nH]ccc23)CC1 23.6%, O=[N+]([O-])c1cccc(CN2CCN(c3cccc4[nH]ccc34)CC2)c1 27.1%, Cc1ccc(S(=O)(=O)N2CCC(C(=O)NNC(=O)c3ccc(F)cc3)CC2)cc1 7.95%, Cc1ccc(C)c(CSc2nnc(-c3ccccn3)n2N)c1 4.69%, COc1ccc(-n2c(=O)c3c4c(sc3n3c(=S)[nH]nc23)CCCC4)cc1 2.8%, Cc1cccc(-n2c(=O)c3c4c(sc3n3c(=S)[nH]nc23)CCC4)c1 34.1%, CCSc1nnc2n(-c3ccc(OC)cc3)c(=O)c3c4c(sc3n12)CCCC4 2.78%, Cc1nnc2n(-c3ccccc3)c(=O)c3c4c(sc3n12)CCCC4 4.53%, COc1ccccc1-n1c(=O)c2c3c(sc2n2c(=S)[nH]nc12)CCC3 30.3%, CSc1nnc2n(-c3ccccc3)c(=O)c3c4c(sc3n12)CCC4 3.42%, COc1ccccc1C1(O)C(=O)Nc2ccc(C)cc21 (stereo not given) 9.43%, CS(=O)(=O)N1CCN(c2ncnc3c2cnn3-c2ccccc2)CC1 1.55%, CC1=CC(=C(C#N)C#N)C=C(C)N1CCN1CCN(C(=O)Nc2ccc(Cl)c(Cl)c2)CC1 3.99%, Cc1ccc(C)n1-c1sc2c(c1C#N)CCCC2 7.49%, Cc1cc(/C=C2/NC(=O)NC2=O)c(C)n1-c1sc2c(c1C#N)CCCC2 17.3%, CCOC(=O)N1CCC(N2CCN(S(=O)(=O)c3ccc(OC)cc3)CC2)CC1 4.73%, COc1ccc(OC)c(-n2c(SCC(=O)Nc3cc(C)on3)nnc2-c2c[nH]c3ccccc23)c1 -1.81%, CCN1CC2([N+](=O)[O-])CC=C(OC)C([N+](=O)[O-])(C1)C2 (stereo not given) -0.47%, CN(C)Cc1nc2ccccc2c(=O)n1CC#N 8.3%, N#CCn1c(Cc2ccccc2)nc2ccccc2c1=O 10.6%, O=Cc1cn(-c2ccccc2)nc1-c1ccc(F)cc1 3.65%, Cc1ccc2c(c1)N(C(=O)CCC(=O)N1CCCCC1)CCO2 9.22%, N#Cc1c(-c2ccccc2)cc(-c2ccccc2)[nH]c1=O -4.42%, N#Cc1c(-c2cccc(Br)c2)cc(-c2ccco2)[nH]c1=O 4.79%, COc1ccc(-c2cc(-c3ccco3)[nH]c(=O)c2C#N)cc1 33.2%, COc1ccc(-c2cc(-c3ccco3)[nH]c(=O)c2C#N)cc1OC 33.5%, O=C(NCCN1CCCCCC1)C1CCC(CNS(=O)(=O)c2cccc3cccnc23)CC1 (stereo not given) 10.5%, CCCN1CCN(CCCNC(=O)CCN2C(=O)COc3ccccc32)CC1 15.1%, COc1ccc(CCNC(=O)Cn2cnc3scc(-c4ccccc4)c3c2=O)cc1OC 5.46%, Cn1nc(C(=O)Nc2ccc(S(=O)(=O)N3CCCC3)cc2)ccc1=O 0.66%, Cc1ccc(C(=O)Nc2ccncc2)cc1[N+](=O)[O-] 13%, Nc1n[nH]c(N)c1N=Nc1ccc(F)cc1 13.8%, Cc1ccc(N=Nc2c(N)n[nH]c2N)cc1 25%, COc1cc2[nH]c3c(=O)n4c(nc3c2cc1OC)SCCC4 7.73%, Cc1cccc(NNC(=O)C2CCC2)c1 10.2%, N#Cc1c(NC(=O)c2ccco2)sc2c1CCC2 28.5%, N#Cc1c(NC(=O)/C=C/c2ccco2)sc2c1CCCC2 11.5%, O=C(CCc1nnc2ccc(NCc3ccco3)nn12)Nc1ccccc1F 14.6%, CCN(c1ccccc1)S(=O)(=O)c1cccc(C(=O)NCC(c2ccco2)N2CCCC2)c1 (stereo not given) 20.1%, CCN(CC)S(=O)(=O)c1ccc(NC2=NS(=O)(=O)c3ccccc32)cc1 5.33%, O=S1(=O)N=C(Nc2ccc(N3CCOCC3)cc2)c2ccccc21 7.37%, CN(C)CCOC(=O)C12CC3(C)CC(C)(CC(C)(C3)C1)C2 20.7%, COc1ccc(S(=O)(=O)/N=C2/NC(=O)/C(=C\c3cc(OC)c(OC)cc3[N+](=O)[O-])S2)cc1 31.5%, COc1cc(/C=C2\S/C(=N/S(=O)(=O)c3ccccc3)NC2=O)c([N+](=O)[O-])cc1OC 23%, Cc1ccnc(NC(c2ccccc2O)c2oc(CO)cc(=O)c2O)c1 (stereo not given) 13.4%, COc1cccc(CN2CCN(Cc3nc4c(s3)CCCC4)CC2CCO)c1 (stereo not given) 7.56%, N#Cc1ccc(Oc2ccc(S(=O)(=O)N3CCOCC3)cn2)cc1 8.88%, O=C1NC(=O)/C(=C/c2ccccc2Cl)N1 2.2%, O=C1Nc2ccccc2/C1=C/c1ccccc1Cl 4.98%, O=C1CCC(C(=O)OCC(=O)c2ccccc2)N1 (stereo not given) -3.04%, Cc1ccc([C@@H]2[C@@H]3C(=O)N(C)C(=O)[C@@H]3[C@]3(C)C(=O)N(Cc4ccccn4)CC(=O)N23)o1 21.8%, CC1=Nc2cccc3cccc(c23)N1 14.5%, CC(C)C1=Nc2cccc3cccc(c23)N1 31.8%, NS(=O)(=O)c1ccc(CNS(=O)(=O)c2ccc3ccccc3c2)cc1 8.92%, O=S1(=O)N=C(N(CCO)/N=C/c2ccccc2)c2ccccc21 -0.93%, CC(=O)Nc1ccc2c(c1)CCc1ccccc1-2 2.87%, O=C(O)CCCc1ccc2c(c1)CCc1ccccc1-2 4.11%, CCCCNC(=S)NNC(=O)c1c(Cl)c(C)nn1C 13.2%, CCN1C(=O)/C(=C\c2ccc(-c3ccc([N+](=O)[O-])cc3OC)o2)SC1=Nc1cccc(C(=O)O)c1 13.7%, COC(=O)c1ccccc1-c1ccc(/C=C2\C(=O)N(c3ccccc3)N=C2c2ccccc2)o1 -14%, Cc1ccc(C(=O)/C=C/c2ccc(-c3ccccc3[N+](=O)[O-])o2)cc1 -1.93%, CC1=NN(c2ccc(Br)cc2)C(=O)/C1=C/c1ccc(-c2ccccc2C(=O)O)o1 33.3%, CCSC1=N/C(=C\c2ccc(-c3ccccc3[N+](=O)[O-])o2)C(=O)S1 45.4%, COc1ccc(OC)c(CNc2ccc([N+](=O)[O-])cc2C)c1 -3.94%, COc1ccc(Br)cc1S(=O)(=O)n1c([N+](=O)[O-])cnc1C -1.15%, C=CCn1cccc(C(=O)Nc2ccc(C)c(C)c2)c1=O 10.4%, Cc1ccc(CNC(=O)COC(=O)Cc2ccc(-c3ccccc3)cc2)cc1 1.94%, CCc1nnc(NC(=O)CCN2C(=O)C3CCCCC3C2=O)s1 (stereo not given) 8.24%, CCOC(=O)C(C)Sc1nc2c(c(=O)[nH]c(=O)n2C)n1C/C=C(/C)Cl (stereo not given) 0.445%, CN(C)/C=C/c1oc2ccc(O)cc2c1[N+](=O)[O-] 32%, CC(=O)Oc1ccc2oc(/C=C/N(C)C)c([N+](=O)[O-])c2c1 13%, OC(COc1ccc(CNCCc2ccccc2F)cc1)CN1CCCCC1 (stereo not given) 5.86%, COCCNC(=S)N/N=C(\C)c1ccc(OC)cc1 13.8%, COCCNC(=S)N/N=C(\C)c1ccc(OC(F)F)cc1 21.1%, COC(=O)c1ccccc1NC(=O)CSc1n[nH]c(C)n1 0.8%
